Screens as filed in PubChem.
Hits are enriched below; roughly 2.1% of the tested compounds scored in any of these assays.
PvdQ acylase = blocks Pseudomonas aeruginosa PvdQ acylase activity; purified PvdQ acylase, fluorescence plate reader; 0.063% of 340,000 active; inhibition, % at 10 µM; AID 488965; in the data active = inhibition above about 30%, passing the limit was not always enough; inconclusive = no clear call, values can overlap the other calls;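 also: 0% = vehicle neutral wells and 100% = reference inhibitor wells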
rRNA inh HTS = selective bacterial rRNA inhibition in E. coli. GFP signal change (wild-type ribosome), % (no concentration beside the values). 1.6% of 350,000 active. E. coli WT GFP vs humanized-ribosome RFP mutants, fluorescence, 24 h; hits give low values; DMSO median 0, no signal -100;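 active = significant combined selectivity score with lowered wild-type GFP, culture density cut under 30%, mutant RFP and density less affected; inactive = any of these conditions unmet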
F508del corr = correctors of CFTR F508del function in bronchial epithelial cells. CFBE cells, YFP halide quenching; stimulated with forskolin plus potentiator P3; % fluorescence drop versus neutral controls. activity (quench increase), % at 7.58 µM. 0.36% of 350,000 active;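 active = mean added fluorescence quench of at least 8% versus neutral control, with both replicates also reaching 8%; inconclusive = only one of the mean or replicate conditions met; inactive = mean below 8% and not both replicates reaching 8%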;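 also: cells transiently co-express mutant CFTR-F508del with the halide-sensitive YFP; corrector assay measuring rescue of mutant channel to the surface after 24 h compound exposure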
ARNT-TACC3 inh = disruptors of human ARNT/TACC3 interaction. AlphaScreen His-ARNT PAS-B/GST-TACC3 binding, luminescence; TACC3 fragment carries E629A point mutation. 0.66% of 390,000 active. AID 623870. Q9Y6A5. inhibition, % at 9.99 µM;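 active = mean inhibition of replicates at least 50% and at least half of replicates each reaching 50%; inconclusive = half or more replicates reach 50% but mean below 50%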;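 also: 0% = complete ARNT plus TACC3 wells and 100% = ARNT alone without TACC3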
ERAP1 inh = inhibitors of human ERAP1 aminopeptidase | recombinant ERAP1, Leu-AMC fluorescence, 60 min | AID 652197 | 0.15% of 340,000 active | Q9NZ08 | inhibition, % at 10.7 µM;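 active = mean replicate inhibition of at least 30%, or all replicates individually reaching that 30% level; inactive = mean below 30% and not every replicate reaching it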;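 also: 0% = neutral control wells and 100% = L-leucinethiol positive control wells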
Target sequence (Q9NZ08 whole entry, looked up): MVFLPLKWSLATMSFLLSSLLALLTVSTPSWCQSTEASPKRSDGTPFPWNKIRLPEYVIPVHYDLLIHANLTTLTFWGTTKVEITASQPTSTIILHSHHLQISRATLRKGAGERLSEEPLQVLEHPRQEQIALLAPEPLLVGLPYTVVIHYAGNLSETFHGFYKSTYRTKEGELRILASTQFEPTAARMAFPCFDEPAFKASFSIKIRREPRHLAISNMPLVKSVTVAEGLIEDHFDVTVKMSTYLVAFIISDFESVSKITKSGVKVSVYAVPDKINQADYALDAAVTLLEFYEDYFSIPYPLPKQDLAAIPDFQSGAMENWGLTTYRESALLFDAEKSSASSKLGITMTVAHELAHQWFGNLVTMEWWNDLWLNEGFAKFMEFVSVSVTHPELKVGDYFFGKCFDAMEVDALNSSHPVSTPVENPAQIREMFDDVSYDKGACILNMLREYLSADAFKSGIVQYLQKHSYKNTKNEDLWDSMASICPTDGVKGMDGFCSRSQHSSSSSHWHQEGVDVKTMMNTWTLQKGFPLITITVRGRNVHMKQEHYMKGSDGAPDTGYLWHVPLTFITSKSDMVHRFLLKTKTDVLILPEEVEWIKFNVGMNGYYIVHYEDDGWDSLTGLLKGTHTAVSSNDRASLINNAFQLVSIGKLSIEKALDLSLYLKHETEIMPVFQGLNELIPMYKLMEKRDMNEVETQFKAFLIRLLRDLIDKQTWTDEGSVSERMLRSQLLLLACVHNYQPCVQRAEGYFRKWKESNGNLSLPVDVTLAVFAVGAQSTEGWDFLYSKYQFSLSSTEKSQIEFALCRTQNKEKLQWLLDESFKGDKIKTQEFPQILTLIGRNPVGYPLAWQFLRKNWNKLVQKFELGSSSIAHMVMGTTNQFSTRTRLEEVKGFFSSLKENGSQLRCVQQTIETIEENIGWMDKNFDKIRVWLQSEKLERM
HepG2 tox = HepG2 cell cytotoxicity; shares compounds with rRNA inh HTS; HepG2 viability, ATP luminescence, 72 h; 30 tested, under 10 active; activity change, negative = cytotoxicity, unspecified at 26 µM;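 active = compounds whose fitted half-maximal signal-loss concentration is at most twice their highest valid dose; inconclusive = flat curve with 30 to 70% signal loss, or poor fit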
AID977621 = wild-type E. coli growth inhibition versus H69 humanized strain – H69 mutant RFP, wild-type GFP, cherry-pick, dose response; fluorescence, 24 h; 1,900 tested, under 10 active; shares compounds with rRNA inh HTS; activity change, negative = inhibition at 50 µM;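 active = Wild-type ribosome reporter drop at least double the humanized mutant ribosome reporter drop, growth loss under a set limit; inconclusive = no clear call, values can overlap the other calls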;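 also: wild-type GFP and H69 mutant RFP strains grown together 50/50 in each well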
AID977628 = E. coli growth inhibition, wild-type GFP versus h24 humanized RFP strain, dose response, h24 mutant RFP vs wild-type GFP, cherry-pick | shares compounds with rRNA inh HTS | E. coli WT GFP strain growth, fluorescence, 24 h | activity change, negative = inhibition at 50 µM | 1,900 tested, under 10 active | AID 977628;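 active = compound lowering the normal-ribosome reporter at least twice as much as the humanized-ribosome reporter, growth loss under a set limit; inconclusive = no clear call, values can overlap the other calls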;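 also: wild-type GFP and h24 humanized RFP strains co-cultured 1 to 1 per well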
Numbers without * were called inactive; ? = inconclusive; · = no result shown.

SMILES	PvdQ acylase	rRNA inh HTS	F508del corr	ARNT-TACC3 inh	ERAP1 inh	AID977621	AID977628	others
COc1ccc(NC(=O)CCC(=O)c2cccs2)cc1S(=O)(=O)Nc1ccc(Cl)cc1	4.1	-19.4*	·	-0.7	12.7	-14.8	·
Cc1ccc(C#CC[N+](C)(C)CC#Cc2ccccc2)cc1	-3.1	-53.9*	-3.0	25.1	0.8	·	?
COc1ccc(/C=N\NC(=S)SCN2C(=O)C3CCC(C)(C2=O)C3(C)C)cc1 (stereo not given)	8.1	·	·	7.1	·	·	·
CSc1nc2ccc(NC(=O)c3c(-c4ccccc4)noc3C)cc2s1	-3.7	-21.4*	2.4	-1.9	-2.5	-20.8	·
CC(C)[C@H](NC(=O)c1ccc([N+](=O)[O-])cc1Cl)C(=O)N1CCN(C/C=C/c2ccccc2)CC1	-7.6	-20.6*	3.4	-0.9	-0.7	·	?
CCCc1cn(CC[C@H]2CC[C@H](NC(=O)C3CCCC3)[C@@H](CO)O2)nn1	·	3.4	-3.1	-5.9	2.5	·	·
COc1ccc(NC(=O)Nc2cccc3c2O[C@@H](CN(C)S(=O)(=O)c2ccc(Cl)cc2)[C@@H](C)CN([C@@H](C)CO)C3=O)cc1	·	-4.4	-4.0	0.5	1.2	·	·
COc1cccc(S(=O)(=O)Nc2ccc3c(c2)[C@H]2C[C@@H](CC(=O)NCCc4ccccc4)O[C@@H](CO)[C@H]2O3)c1	·	-5.3	-5.3	0.2	0.7	·	·
O=C(O)c1cccc2c1-c1ccc([N+](=O)[O-])cc1C2=O	-10.2	-18.8*	-0.6	-1.0	3.2	-22.2	-7.97
Cc1ccccc1NC(=O)CSc1nnc(-c2ccco2)c(-c2ccco2)n1	-12.3	·	·	4.0	·	·	·
Cc1ccccc1S(=O)(=O)N1C[C@H]2CON(C)[C@H]2C[C@H]1c1cccc(-c2ccc(C#N)cc2)c1	-21.1	-18.4*	0.6	1.4	0.7	?	·
Cc1noc(C)c1NC(=O)Nc1ccc2c(c1)C(=O)N([C@@H](C)CO)C[C@@H](C)[C@@H](CN(C)C(=O)Nc1ccc3c(c1)OCO3)OCCCC[C@@H](C)O2	·	-1.3	-0.5	1.7	-0.7	-0.24	?
CN(CC(=O)NCCc1ccc(S(N)(=O)=O)cc1)CC(=O)Nc1ccccc1Cl	-11.6	7.6	2.4	-5.9	3.2	·	·
Cc1noc(C)c1NC(=O)Nc1ccc2c(c1)CC(=O)N([C@@H](C)CO)C[C@@H](C)[C@@H](CN(C)S(=O)(=O)c1ccc(F)cc1)O2	·	5.4	-4.0	-12.1	-0.9	·	·
CCN(c1ccccc1)S(=O)(=O)c1ccc(OC)c(NC(=O)C2CC(=O)N(Cc3ccccc3)C2)c1 (stereo not given)	-9.0	-31.3*	-2.3	-3.7	10.5	·	?
CC(C)Oc1cccc(C(=O)C2CCCN(Cc3ccc4nonc4c3)C2)c1 (stereo not given)	-23.4	-28.6*	2.1	7.9	-2.5	?	·
COC(=O)c1c(NC(=O)CCC(=O)O)sc(Cc2ccccc2)c1C	-12.0	-37.8*	-0.1	28.6	·	·	·	HepG2 tox=13.2
Cc1cccc(Nc2nc(N)c([N+](=O)[O-])c(NCCO)n2)c1	-3.0	5.3	·	-3.0	0.2	·	·
C[C@@H]1CN([C@@H](C)CO)S(=O)(=O)c2ccc(/C=C/c3ccccc3)cc2O[C@@H]1CN(C)C(=O)c1ccccc1	·	-2.4	-0.2	20.4	·	·	·
Cc1noc(C)c1NC(=O)Nc1ccc2c(c1)C(=O)N([C@@H](C)CO)C[C@@H](C)[C@H](CN(C)C(=O)Nc1ccc3c(c1)OCO3)OCCCC[C@H](C)O2	·	-1.8	-4.2	1.2	0.0	1.31	?
C[C@H](CO)N1C[C@H](C)[C@H](CN(C)C(=O)Nc2ccc3c(c2)OCO3)Oc2c(NC(=O)Nc3ccccc3)cccc2C1=O	·	-22.0*	0.8	14.8	0.9	-10.7	?
O=C1CC(c2ccc(O)cc2)Oc2cc(O)cc(O)c21 (stereo not given)	-10.5	·	-1.6	-2.2	1.4	·	·
O=C(COc1cccc2c1CCN(Cc1ccccc1F)C2=O)N1CCCCC1	-10.3	-39.0*	0.2	0.0	-0.8	·	?
O=C(Nc1ccc(F)cc1)N1CC(=O)N2[C@H](CO)[C@@H](c3ccc(C4=CCCC4)cc3)[C@H]2C1	·	-0.8	3.7	·	2.6	·	·
Cc1ccc(C)c(NC(=O)CSc2nc3nc(-c4cccs4)cc(C(F)(F)F)c3c(=O)[nH]2)c1	-4.9	-19.9*	-2.9	-3.2	·	·	?	HepG2 tox=4.1
SMILES	PvdQ acylase	rRNA inh HTS	F508del corr	ARNT-TACC3 inh	ERAP1 inh	AID977621	AID977628	others
COc1ccc(NC(=O)Nc2cccc3c2O[C@H](CN(C)S(=O)(=O)c2ccc(Cl)cc2)[C@H](C)CN([C@H](C)CO)C3=O)cc1	·	-18.2	-3.6	-2.5	-0.4	-15.4	?
COc1cccc(S(=O)(=O)N2CCCCN3[C@H](CO)[C@@H](c4ccc(C#CC(C)C)cc4)[C@H]3C2)c1	·	-47.2*	0.6	26.8	3.0	·	?
O=S(=O)(NOCc1ccc(Cl)cc1)c1ccc(Cl)cc1	-5.4	-39.1*	-2.7	-0.5	-2.0	6.8	-2.72
C[C@@H]1CN([C@@H](C)CO)S(=O)(=O)c2ccc(C3=CCCC3)cc2O[C@@H]1CN(C)C(=O)c1cccnc1	·	-2.3	-0.8	-2.8	1.1	·	·
N#Cc1ccc(C(=O)Nc2ccn(-c3ccccc3)n2)cc1	-9.5	-14.3*	0.1	-5.3	-3.9	-8.58	·
CC(C)NC(=O)Nc1ccc2c(c1)C(=O)N([C@@H](C)CO)C[C@H](C)[C@H](CN(C)Cc1ccncc1)OCCCC[C@H](C)O2	·	-0.8	-1.0	2.0	-2.8	·	·
Cc1ccccc1CSc1nnc(-c2ccccn2)n1C	·	-20.9*	0.1	·	0.5	-7.18	?
C/C(CC(=O)Nc1ccc(N(C)C)cc1)=N\NC(=O)c1cnccn1	11.9	·	·	·	·	·	·
N#C[C@@H]1[C@@H](c2ccccc2-c2cccc(F)c2)[C@H](CO)N1C(=O)C1CCC1	·	-6.3	-1.0	·	2.2	·	·
COc1ccc(NC(=O)CCS(=O)(=O)c2ccccc2Cl)cc1S(=O)(=O)Nc1ccc(Cl)cc1	-7.6	-19.4*	5.6	-2.3	-2.1	-7.71	·
COc1cccc(-c2ccc(NC(=O)C3CCCN(Cc4cnn(C(C)C)c4)C3)cc2)c1 (stereo not given)	20.9	-24.2*	0.1	·	-24.8	·	-0.471
COc1cccc(NC(=O)COC(=O)Cc2ccccc2[N+](=O)[O-])c1	-6.6	-17.1*	-1.0	0.1	-7.3	·	?
CCCCC(=O)Nc1cccc(-c2cn3ccccc3n2)c1	-3.5	-12.8	3.2	-10.5	3.0	·	·
C[C@@H]1CN([C@H](C)CO)C(=O)CCCn2nncc2CO[C@@H]1CN(C)C(=O)Nc1ccc(C(F)(F)F)cc1	·	-17.7*	-2.1	-4.1	2.4	-15.4	?
O=C(O)c1cc(S(=O)(=O)N2CCCCCC2)ccc1Cl	4.8	·	·	-4.6	·	·	·
